According to PubChem BioAssay (NCATS):
Records with an inconclusive call do not appear. Active and inactive are the calls of the source. Calls come from the whole dose curve; as a rule, active = well fitted curve in the direction sought with a large enough effect; inconclusive = small, poorly fitted or top-dose-only effect, or another doubt; inactive = no such curve, though single readings can be large; an effect the other way counts as inactive or inconclusive. Numbered stars: 1 amine (or outer) side, 2 acyl side, 3 side chain; on linkers, the order of the positions; unused ones are H or OH. Bridge positions count the residues as written; N and C are the ends. Square brackets hold non-standard residues; d marks the D form. Peptide text beside a SMILES is read from it. I, II: the chains in the order shown. Actinocin(9to1) = Cc1c2oc3c(C)ccc(C(=O)[*:1])c3nc-2c(C(=O)[*:2])c(N)c1=O; NMeV = CN[C@H](C(=O)O)C(C)C; Sar = CNCC(=O)O

Test: qHTS of pediatric cancer cell lines to identify multiple opportunities for drug repurposing: Primary screen for control Hh wild type fibroblast cells (AID 1347106); note: nearly all actives have a fitted effect of over 55% in size;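 for activity change, negative = cytotoxic: % is set by controls: 0 for no effect and ±100 for the full control effect; a drop in luminescence marks cytotoxicity and a rise apparent proliferation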
Conditions: Hh wild-type fibroblast viability, CellTiter-Glo luminescence, 48 h; series mostly up to 46 µM; activity change, negative = cytotoxic: at the top concentration
Outline: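 Cells (500-1,000/well) in growth media were settled 5 h at 37 degrees C, then given compounds for 48 h. Viability was read as CellTiter-Glo luminescence. Primary runs used MIPE at 11 points (0.78 nM-46 µM) and NPC at 8 points (0.59 nM-46 µM); follow-ups used 11 points.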
Potency is the fitted concentration of half-maximal effect.

| Structure (SMILES) | Potency | activity change, negative = cytotoxic |
| --- | --- | --- |
| CN(C)C(=S)SC(=S)N(C)C | 1.19 µM (active) | – |
| OC[C@H]1O[C@@H](n2cnc3c(=S)nc[nH]c32)[C@H](O)[C@@H]1O | – | 6.55% (inactive) |
| CC(=O)O[C@]1(C(C)=O)CC[C@H]2[C@@H]3C[C@H](C)C4=CC(=O)CC[C@]4(C)[C@H]3CC[C@@]21C | – | 4.25% (inactive) |
| CC(=O)Oc1ccc2c(c1)CC[C@@H]1[C@@H]2CC[C@]2(C)[C@@H](O)CC[C@@H]12 | – | 14.5% (inactive) |
| COc1cc2c(cc1OC)[C@@H]1CC(=O)[C@@H](CC(C)C)CN1CC2 | – | 7.95% (inactive) |
| CC(C)N=C(N)/N=C(\N)Nc1ccc(Cl)cc1 | – | -0.812% (inactive) |
| CC(=O)Oc1ccc(C(c2ccc(OC(C)=O)cc2)c2ccccn2)cc1 | – | -16.9% (inactive) |

Test: qHTS of pediatric cancer cell lines to identify multiple opportunities for drug repurposing: Primary screen for Rh30 cells (AID 1347107); note: nearly all actives have a fitted effect of over 75% in size; for activity change, negative = cytotoxic: % is set by controls: 0 for no effect and ±100 for the full control effect
Conditions: Rh30 rhabdomyosarcoma viability, CellTiter-Glo luminescence, 48 h; series mostly up to 46 µM; activity change, negative = cytotoxic: at the top concentration
Outline: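 Cells (500-1,000/well) rested 5 h, then received compounds for 48 h; metabolically active cells were measured by CellTiter-Glo luminescence. Final concentrations spanned up to 46 µM (MIPE, 11-point) or 0.59 nM-46 µM (NPC, 8-point) in primary screens, 11-point in follow-ups.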

| Structure (SMILES) | Potency | activity change, negative = cytotoxic |
| --- | --- | --- |
| CCCCC(CC)CN=C(N)NC(N)=NCCCCCCN=C(N)NC(N)=NCC(CC)CCCC (stereo not drawn) | 18.8 µM (active) | – |
| NC(=O)c1cc[n+](CC2=C(C(=O)[O-])N3C(=O)[C@@H](NC(=O)Cc4cccs4)[C@H]3SC2)cc1 | – | 20.6% (inactive) |
| CN=C(NC#N)NCCSCc1csc(N=C(N)N)n1 | – | 23% (inactive) |
| CN(C)CC/C=C1\c2ccccc2Sc2ccc(Cl)cc21 | – | 14.5% (inactive) |
| COc1c2occc2c(OC)c2c(=O)cc(C)oc12 | – | 28.7% (inactive) |
| Cc1c(C(N)=O)cc([N+](=O)[O-])cc1[N+](=O)[O-] | – | 3.19% (inactive) |
| Nc1ccc(/C=C/c2ccc(N)cc2S(=O)(=O)O)c(S(=O)(=O)O)c1 | – | 24.6% [at 0.597 µM] (inactive) |
| C[C@@H]1C[C@H]2[C@@H]3C[C@H](F)C4=CC(=O)C(Cl)=C[C@]4(C)[C@@]3(F)[C@@H](O)C[C@]2(C)[C@@]1(O)C(=O)CO | – | 6.63% (inactive) |
| CCC(C(=O)OCCN(CC)CC)c1ccccc1 (stereo not drawn) | – | 21% (inactive) |
| CCN1CCCC1=O | – | 22.2% (inactive) |
| Cc1c(N(C)CS(=O)(=O)O)c(=O)n(-c2ccccc2)n1C | – | 16.6% (inactive) |
| CCOC(=O)OC(C)OC1=C(C(=O)Nc2ccccn2)N(C)S(=O)(=O)c2ccccc21 (stereo not drawn) | – | 13.8% (inactive) |
| CCCCC(=O)O[C@]1(C(=O)CO)CC[C@H]2[C@@H]3CCC4=CC(=O)CC[C@]4(C)[C@H]3[C@@H](O)C[C@@]21C | – | 15% (inactive) |
| Cc1c(C)n(CCN(C)C)c2ccc(C(=O)OCCN(C)C)cc12 | – | 12.1% (inactive) |
| C=CCc1ccc(O)c(OC)c1 | – | 17.1% (inactive) |
| Cc1c2oc3c(C)ccc(C(=O)N[C@@H]4C(=O)N[C@H](C(C)C)C(=O)N5CCC[C@H]5C(=O)N(C)CC(=O)N(C)[C@@H](C(C)C)C(=O)O[C@@H]4C)c3nc-2c(C(=O)N[C@@H]2C(=O)N[C@H](C(C)C)C(=O)N3CCC[C@H]3C(=O)N(C)CC(=O)N(C)[C@@H](C(C)C)C(=O)O[C@@H]2C)c(N)c1=O (I: T[dV]P[Sar][NMeV] / II: T[dV]P[Sar][NMeV]; ester I:1-I:C, II:1-II:C; linker I:N-II:N via Actinocin(9to1)) | – | 5.39% (inactive) |
| OC[C@H]1O[C@H](O[C@]2(CCl)O[C@H](CCl)[C@@H](O)[C@@H]2O)[C@H](O)[C@@H](O)[C@H]1Cl | – | 11% (inactive) |
| NCCC(O)(P(=O)(O)O)P(=O)(O)O | – | 18% (inactive) |
| O=S1(=O)c2cccc3cccc(c23)N1CCCN1CCN(c2ccc(F)cc2)CC1 | – | -1.36% (inactive) |
| Oc1cc(O)c2c(c1)O[C@H](c1ccc(O)c(O)c1)[C@H](O)C2 | – | 12.7% (inactive) |
| CCCOC(C(=O)OC1CCN(C)CC1)(c1ccccc1)c1ccccc1 | – | 11.3% (inactive) |
| Cc1cc2c(cc1CC(=O)c1sccc1S(=O)(=O)Nc1onc(C)c1Cl)OCO2 | – | 15.1% (inactive) |
| COc1cccc2c1C(=O)c1c(O)c3c(c(O)c1C2=O)C[C@@](O)(C(C)=O)C[C@@H]3O[C@H]1C[C@H](N)[C@H](O)[C@H](C)O1 | – | -7.56% (inactive) |

Test: qHTS of pediatric cancer cell lines to identify multiple opportunities for drug repurposing: Primary screen for Rh41 cells (AID 1347108); note: nearly all actives have a fitted effect of over 70% in size;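 for activity change, negative = cytotoxic: luminescence drop marks cytotoxic hits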
Conditions: Rh41 rhabdomyosarcoma viability, CellTiter-Glo luminescence, 48 h; series mostly up to 46 µM; activity change, negative = cytotoxic: at the top concentration
Outline: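 CRCs from 8- or 11-point titrations (lowest final 0.59 nM NPC, 0.78 nM MIPE). Cell viability: CellTiter-Glo after 48 h incubation, 15 min room-temperature development, luminescence imaging.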

| Structure (SMILES) | Potency | activity change, negative = cytotoxic |
| --- | --- | --- |
| CN(C)C(=S)SC(=S)N(C)C | 0.944 µM (active) | – |
| CC(C)(C)CC(C)(C)c1ccc(OCCOCC[N+](C)(C)Cc2ccccc2)cc1 | 16.8 µM (active) | – |
| CCCCC(CC)CN=C(N)NC(N)=NCCCCCCN=C(N)NC(N)=NCC(CC)CCCC (stereo not drawn) | 21.1 µM (active) | – |
| NC(=O)c1cc[n+](CC2=C(C(=O)[O-])N3C(=O)[C@@H](NC(=O)Cc4cccs4)[C@H]3SC2)cc1 | – | 17.2% (inactive) |
| CN=C(NC#N)NCCSCc1csc(N=C(N)N)n1 | – | 24.5% (inactive) |
| COc1c2occc2c(OC)c2c(=O)cc(C)oc12 | – | 37.5% (inactive) |
| Cc1c(C(N)=O)cc([N+](=O)[O-])cc1[N+](=O)[O-] | – | -5.27% (inactive) |
| Nc1ccc(/C=C/c2ccc(N)cc2S(=O)(=O)O)c(S(=O)(=O)O)c1 | – | 37.3% [at 0.597 µM] (inactive) |
| C[C@@H]1C[C@H]2[C@@H]3C[C@H](F)C4=CC(=O)C(Cl)=C[C@]4(C)[C@@]3(F)[C@@H](O)C[C@]2(C)[C@@]1(O)C(=O)CO | – | 11.6% (inactive) |
| CCC(C(=O)OCCN(CC)CC)c1ccccc1 (stereo not drawn) | – | 16.7% (inactive) |
| CCN1CCCC1=O | – | 30.8% (inactive) |
| COc1cc(C(=S)N2CCOCC2)cc(OC)c1OC | – | 16.1% (inactive) |
| Cc1c(N(C)CS(=O)(=O)O)c(=O)n(-c2ccccc2)n1C | – | 29.2% (inactive) |
| C[C@]12CC[C@@H]3c4ccc(O)cc4CC[C@H]3[C@@H]1C[C@@H](O)[C@@H]2O | – | 17.3% (inactive) |
| Cc1ccc(O)c2ncccc12 | 4.73 µM (active) | – |
| CCOC(=O)OC(C)OC1=C(C(=O)Nc2ccccn2)N(C)S(=O)(=O)c2ccccc21 (stereo not drawn) | – | 19% (inactive) |
| CC(=O)Oc1ccc2c(c1)CC[C@@H]1[C@@H]2CC[C@]2(C)[C@@H](O)CC[C@@H]12 | – | 8.73% (inactive) |

| Structure (SMILES) | Potency | activity change, negative = cytotoxic |
| --- | --- | --- |
| COC(=O)CCc1ccc(OCC(O)CNC(C)C)cc1 (stereo not drawn) | – | 11.4% (inactive) |
| CCCCC(=O)O[C@]1(C(=O)CO)CC[C@H]2[C@@H]3CCC4=CC(=O)CC[C@]4(C)[C@H]3[C@@H](O)C[C@@]21C | – | 16.8% (inactive) |
| Cc1c(C)n(CCN(C)C)c2ccc(C(=O)OCCN(C)C)cc12 | – | 20.7% (inactive) |
| COc1cc2c(cc1OC)[C@@H]1CC(=O)[C@@H](CC(C)C)CN1CC2 | – | 17.4% (inactive) |
| C=CCc1ccc(O)c(OC)c1 | – | 19.3% (inactive) |
| CCCCCCCCCCCCCCCC[N+](C)(C)CC | 13.3 µM (active) | – |
| OC[C@H]1O[C@H](O[C@]2(CCl)O[C@H](CCl)[C@@H](O)[C@@H]2O)[C@H](O)[C@@H](O)[C@H]1Cl | – | 5.13% (inactive) |
| CC(C)N=C(N)/N=C(\N)Nc1ccc(Cl)cc1 | – | -3.29% (inactive) |
| NCCC(O)(P(=O)(O)O)P(=O)(O)O | – | 19.4% (inactive) |
| O=S1(=O)c2cccc3cccc(c23)N1CCCN1CCN(c2ccc(F)cc2)CC1 | – | 0.131% (inactive) |
| Cc1cccc(C)c1NC(=O)CN1CCN(CCCC(c2ccc(F)cc2)c2ccc(F)cc2)CC1 | – | 12.8% (inactive) |
| Oc1cc(O)c2c(c1)O[C@H](c1ccc(O)c(O)c1)[C@H](O)C2 | – | 15.7% (inactive) |
| CCCOC(C(=O)OC1CCN(C)CC1)(c1ccccc1)c1ccccc1 | – | 8.97% (inactive) |
| CC(=O)Oc1ccc(C(c2ccc(OC(C)=O)cc2)c2ccccn2)cc1 | – | 2.36% (inactive) |
| Cc1cc2c(cc1CC(=O)c1sccc1S(=O)(=O)Nc1onc(C)c1Cl)OCO2 | – | 17.8% (inactive) |
| COc1cccc2c1C(=O)c1c(O)c3c(c(O)c1C2=O)C[C@@](O)(C(C)=O)C[C@@H]3O[C@H]1C[C@H](N)[C@H](O)[C@H](C)O1 | 0.75 µM (active) | – |
